# Bioassay records from PubChem BioAssay.
# ELG1 DNA repair: ELG1-dependent DNA repair inhibition; 330,000 compounds, 2.3% hits; Potency, µM (top dose mostly 46.1 µM), inactives show top-dose activity change, negative = inhibition, usual class: inhibitors; HEK293T ELG1-luciferase reporter, luminescence, 16 h; DNA damage induced by 5-fluorouridine; further: potency means the concentration at half of the fitted maximal effect; nearly all actives have a fitted effect of over 55% in size
#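 Quantitative HTS, concentration-response format. 2,000 cells/well co-treated with 5-fluorouridine and compound, 16 hr in 5% CO2 at 37 °C; ONE-Glo luminescence read after 30 min.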
# IL1B secr inh: inflammasome signaling inhibition, IL-1 beta readout | THP-1 LPS/ATP IL-1B secretion, AlphaLISA, 16 h; stronger effect = lower value | activity change, % at 57.5 µM | 360,000 compounds, 4.7% hits; in the data active means activity change below about -50%; inconclusive means mostly about -30% to -49%
#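 THP-1 cells pretreated 1 hr with compounds (up to 57.5 uM final), then stimulated with LPS (250 ng/mL final) plus ATP (1.25 mM final); secreted IL-1B measured by AlphaLISA after 16 hr, decreased signal indicating inhibition.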
# DT40 TDP1 no CPT: qHTS for Inhibitors of human tyrosyl-DNA phosphodiesterase 1 (TDP1): qHTS in cells in absence of CPT. DT40 Tdp1-/- hTDP1 cells, no CPT, ATP luminescence, 48 h. Potency, µM (titrated, usually from 46.2 µM), without a hit: at the top dose activity change, negative = growth inhibition, hits mostly inhibitors. 420,000 compounds, 15% hits; further: potency means the concentration at half of the fitted maximal effect; nearly all actives have a fitted effect of over 55% in size
#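 Seeded 400 DT40-hTDP1 cells/well (vehicle DMSO, no 20 nM CPT); pinned compounds; ≥48 hr at 37 °C; CellTiter-Glo luminescence as viability measure.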
# DT40 TDP1 CPT: DT40-hTDP1 cell growth loss with CPT | 420,000 compounds, 12% hits | Potency, µM (series often up to 46.2 µM), for inactives: top-dose activity change, negative = growth inhibition, actives largely listed as inhibitors | chicken DT40 Tdp1-/-;hTDP1 cells + 20 nM CPT, ATP luminescence, 48 h; further: potency means the concentration at half of the fitted maximal effect; nearly all actives have a fitted effect of over 55% in size
#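 Chicken DT40 Tdp1-/- cells stably complemented with human TDP1 were seeded at 400 cells/well in medium containing 20 nM camptothecin, exposed to pin-transferred compounds, and grown at 37 °C for at least 48 hr. Viability was read as ATP luminescence.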
# VP16 counter: Gal4-VP16 reporter inhibition counter-screen; 310,000 compounds, 3.5% hits; AID 2546; Drosophila S2 Gal4-VP16 UAS-luciferase, luminescence, 20 h; Potency, µM (titrated, usually from 53.6 µM), for the others: top-dose activity, negative = inhibition, usual class: inhibitors;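 further: Gal4-VP16 expression switched on by copper sulfate through the metallothionein promoter; potency means the concentration at half of the fitted maximal effect; nearly all actives have a fitted effect of over 50% in size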
# RORgamma inh: inhibitors of mouse ROR gamma transcriptional activity | P51450 | Drosophila S2 Gal4-RORgamma UAS-luciferase reporter, 20 h | Potency, µM (highest dose often 53.6 µM), without a hit: at the top dose activity change, negative = inhibition, usual class: inhibitors | 310,000 compounds, 5.4% hits | AID 2551; further: potency means the concentration at half of the fitted maximal effect; nearly all actives have a fitted effect of over 60% in size
# Target sequence (P51450 whole entry, looked up, the tested form may be a part): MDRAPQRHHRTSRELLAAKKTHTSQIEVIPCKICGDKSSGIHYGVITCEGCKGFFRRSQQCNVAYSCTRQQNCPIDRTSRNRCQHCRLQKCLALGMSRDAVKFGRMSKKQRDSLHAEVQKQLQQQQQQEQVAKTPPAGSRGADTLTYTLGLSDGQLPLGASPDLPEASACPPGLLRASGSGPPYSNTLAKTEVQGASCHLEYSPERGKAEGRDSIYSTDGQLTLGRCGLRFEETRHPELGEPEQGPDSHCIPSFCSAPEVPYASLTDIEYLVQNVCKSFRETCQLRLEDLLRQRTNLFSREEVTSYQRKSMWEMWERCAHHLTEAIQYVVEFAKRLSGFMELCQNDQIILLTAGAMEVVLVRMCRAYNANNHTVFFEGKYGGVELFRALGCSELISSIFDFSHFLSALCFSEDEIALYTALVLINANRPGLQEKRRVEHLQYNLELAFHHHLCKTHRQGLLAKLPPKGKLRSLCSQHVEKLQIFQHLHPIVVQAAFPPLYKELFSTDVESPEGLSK
#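 ROR gamma transcriptional activity was tracked as Gal4-UAS luciferase output in stably transfected Drosophila Schneider cells, with compound added 1 hr before 700 uM copper sulfate induction and a 20 hr ambient-temperature incubation.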
# * hit, by the source's call; ? = inconclusive; nt = no result given; [ ] = dose if it differs, or a comment. The list is not random: actives were taken first. Their share in the collection is about 21%. Unless noted, the call rests on the fitted dose curve; in most records, active means well fitted curve in the direction sought with a large enough effect; inconclusive means small, poorly fitted or top-dose-only effect, or another doubt; inactive means no such curve, though single readings can be large; an effect the other way counts as inactive or inconclusive. On the % scale 0 is the no-effect control and ±100 the full control effect.
SMILES,ELG1 DNA repair,IL1B secr inh,DT40 TDP1 no CPT,DT40 TDP1 CPT,VP16 counter,RORgamma inh
CCOc1ccccc1OCCCC(=O)N1CCN(S(=O)(=O)c2ccc(Cl)cc2)CC1,-18%,-12,18µM*,?,nt,nt
O=C(CCCSc1nc2ccccc2s1)NC1=NCCS1,14%,39,-16%,-27%,4.5µM*,0.89µM*
COc1cccc2sc(NNC(=O)C3COc4ccccc4O3)nc12 (stereo not given),?,46,-19%,-16%,10%,3.5µM*
CC(OC(=O)C1CC1)C(=O)Nc1cccc(S(=O)(=O)N2CCOCC2)c1 (stereo not given),10%,-3,0%,-8%,nt,nt
Nc1cccc(S(=O)(=O)N2CCOCC2)c1,nt,nt,17%,1%,nt,nt
CC(C)C1(C)NC(c2ccc3c(c2)OCO3)=CC(c2ccccc2O)N1 (stereo not given),nt,nt,13µM*,?,nt,nt
Cc1ccc(C)c(Cc2c(C)nc3c(C(=O)NCc4ccc5c(c4)OCO5)cnn3c2C)c1,?,nt,nt,nt,5%,5%
CCN(CC)C(=S)SCC(=O)Nc1ccc(F)cc1,-6%,-26,?,21µM*,-11%,?
CCn1cc(S(=O)(=O)c2cc(C)cc(C)c2)c(=O)c2cc(F)c(N3CCCCC3)cc21,nt,nt,21µM*,?,nt,nt
O=C1c2ccccc2S(=O)(=O)N1Cc1nc2ccccc2s1,?,29,-10%,-2%,4µM*,3.2µM*
COc1ccccc1N1CCN(C(=O)c2ccc3noc(-c4ccccc4)c3c2)CC1,nt,28,?,?,nt,nt
Cc1cc(-c2ccc(S(=O)(=O)N3CCCCC3)s2)on1,-1%,8,?,-25%,2%,9%
O=C(O)CCC(=O)Nc1cccc(-c2nnc(-c3ccccc3)o2)c1,6%,-4,-1%,14%,-7%,8%
Cc1ccc(SCc2cn3cccnc3n2)cc1,?,11,?,-16%,-2%,11%
Cc1ccc(C(=O)c2coc3ccc(O)cc23)cc1,?,-6,?,?,5%,-28%
COC(=O)c1ccc(COc2ccccc2/C=N/NS(=O)(=O)c2ccc(C)cc2)cc1,-25%,57,?,18µM*,-2%,29%
COc1ccc(CNC(=O)C(C)OC(=O)CN2C(=O)COc3ccccc32)cc1 (stereo not given),-1%,-12,-6%,-1%,5%,2%
COc1ccc(-c2cc([C@H]3[C@@H]4C=CCC[C@@]4(C)C(=O)N3Cc3ccccc3)ccc2F)cc1OC,?,-20,?,26µM*,8%,16%
Cc1ccc(-n2c(=O)c3c(C)c(C)sc3n(CC(=O)c3ccc(Cl)cc3)c2=O)cc1C,nt,nt,-5%,-14%,nt,nt
O=C(NCCCN1CCOCC1)c1ccc(/C=C2\Oc3ccccc3N(Cc3ccccc3F)C2=O)cc1,-4%,3,31%,2%,?,?
CC(C)NC(=O)N(C)C[C@H]1OCCCC[C@H](C)Oc2ccc(NS(=O)(=O)c3ccccc3)cc2C(=O)N([C@H](C)CO)C[C@H]1C,nt,7,4%,-1%,nt,nt
CCN(CC)CCCN(Cc1cc2cc3c(cc2[nH]c1=O)OCO3)C(=S)Nc1ccccc1OC,14%,-29,-15%,18µM*,-5%,1%
COCCCNC(=O)CCc1c(C)nc2c(c(C)nn2-c2ccc(C)cc2)c1C,17%,27,-28%,?,-10%,-1%
Cc1cccc(N(Cc2ccccc2)C(=O)c2ccc(C)c(S(=O)(=O)N3CCOCC3)c2)c1,?,0,13µM*,16µM*,nt,nt
O=C(Nc1ncc([N+](=O)[O-])s1)c1ccccc1Br,-1%,25,18µM*,21µM*,?,?
